Legend:
Test in all cases: DAPPL (digital affinity profiling via proximity ligation, sequencing); 10 mM Tris-HCl pH 7.5, 50 mM NaCl, 1 mM DTT, 4% glycerol, room temperature, 30 min; GST-TFs on glutathione beads, 16-mer random dsDNA library, 0.1% formaldehyde crosslink after washing; high values mean tight binding
FEV = molecular target: T1, FEV (Homo sapiens, UniProt Q99581 1-238); settings: protein: recombinant; tags: N-terminal GST; dsDNA, one strand shown
T1 sequence: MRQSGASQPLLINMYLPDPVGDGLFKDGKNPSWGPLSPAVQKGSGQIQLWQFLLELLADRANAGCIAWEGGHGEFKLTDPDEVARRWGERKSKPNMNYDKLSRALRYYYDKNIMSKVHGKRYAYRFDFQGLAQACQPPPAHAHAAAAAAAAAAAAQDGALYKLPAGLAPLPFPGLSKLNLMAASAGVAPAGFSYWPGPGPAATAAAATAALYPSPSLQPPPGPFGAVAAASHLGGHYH
Summary of the method: (§1)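 Beads coated with glutathione captured GST-fused human transcription factors that had been expressed in yeast, and the factors were then given DNA barcodes and pooled with a tag-only sample. The pools were incubated with 200 nmole of a random double-stranded 16-mer DNA library in Tris/NaCl/DTT/glycerol buffer for 30 min at room temperature, washed, crosslinked with 0.1% formaldehyde and proximity-ligated with BsaI/T4 ligase at 37 °C for 1 h. PCR amplification and Illumina NextSeq500 sequencing came last. Binding signal is each hexamer's read frequency for a factor divided by its frequency for the tag-only sample.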

ETV5 = ETV5 (Homo sapiens, UniProt P41161 1-510); settings: protein: recombinant; tags: N-terminal GST; dsDNA, one strand shown
ETV5, sequence (P41161 whole entry): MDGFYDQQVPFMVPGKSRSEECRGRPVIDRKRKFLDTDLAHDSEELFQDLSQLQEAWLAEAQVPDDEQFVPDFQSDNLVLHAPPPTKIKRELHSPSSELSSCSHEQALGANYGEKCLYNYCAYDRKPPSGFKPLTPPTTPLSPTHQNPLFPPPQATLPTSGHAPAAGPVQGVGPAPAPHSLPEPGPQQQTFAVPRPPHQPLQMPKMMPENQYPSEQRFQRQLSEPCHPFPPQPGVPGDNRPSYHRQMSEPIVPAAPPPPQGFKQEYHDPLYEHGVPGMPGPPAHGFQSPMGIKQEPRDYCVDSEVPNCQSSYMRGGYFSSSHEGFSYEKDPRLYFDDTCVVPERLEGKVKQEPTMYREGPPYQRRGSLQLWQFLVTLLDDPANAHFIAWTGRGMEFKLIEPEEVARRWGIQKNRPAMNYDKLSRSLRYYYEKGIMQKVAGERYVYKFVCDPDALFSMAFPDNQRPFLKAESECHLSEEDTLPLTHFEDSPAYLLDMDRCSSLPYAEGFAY
Summary of the method: as §1

HSF1 = HSF1 (Homo sapiens, UniProt Q00613 1-529); settings: protein: recombinant; tags: N-terminal GST; chain copies: 3; dsDNA, one strand shown
HSF1, sequence (Q00613 whole entry): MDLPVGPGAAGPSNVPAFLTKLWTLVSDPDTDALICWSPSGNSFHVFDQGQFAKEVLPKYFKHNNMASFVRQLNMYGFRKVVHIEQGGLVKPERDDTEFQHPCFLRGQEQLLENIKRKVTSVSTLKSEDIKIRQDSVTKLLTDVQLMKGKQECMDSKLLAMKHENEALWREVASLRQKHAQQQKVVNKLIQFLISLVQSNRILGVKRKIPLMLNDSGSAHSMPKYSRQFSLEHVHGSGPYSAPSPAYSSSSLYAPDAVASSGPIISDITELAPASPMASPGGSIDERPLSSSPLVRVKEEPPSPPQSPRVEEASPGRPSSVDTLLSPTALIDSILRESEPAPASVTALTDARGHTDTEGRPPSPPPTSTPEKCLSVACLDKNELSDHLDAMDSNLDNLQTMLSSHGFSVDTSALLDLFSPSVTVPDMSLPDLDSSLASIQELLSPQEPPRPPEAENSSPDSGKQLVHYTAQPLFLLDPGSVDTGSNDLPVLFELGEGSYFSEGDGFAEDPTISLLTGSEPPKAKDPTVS
Summary of the method: as §1

SPIC = molecular target: T2, SPIC (Homo sapiens, UniProt Q8N5J4 1-248); settings: protein: recombinant; tags: N-terminal GST; dsDNA, one strand shown
T2 sequence: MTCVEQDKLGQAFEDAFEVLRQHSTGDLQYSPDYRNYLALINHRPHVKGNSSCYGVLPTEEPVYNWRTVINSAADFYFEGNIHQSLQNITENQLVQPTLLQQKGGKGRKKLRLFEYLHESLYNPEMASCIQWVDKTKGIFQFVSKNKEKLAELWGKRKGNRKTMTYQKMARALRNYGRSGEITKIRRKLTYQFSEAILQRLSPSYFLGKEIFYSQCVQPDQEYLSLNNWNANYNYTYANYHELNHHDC
Summary of the method: as §1

ELF4 = ELF4 (Homo sapiens, UniProt Q99607 1-663); settings: protein: recombinant; tags: N-terminal GST; dsDNA, one strand shown
ELF4, sequence (Q99607 whole entry): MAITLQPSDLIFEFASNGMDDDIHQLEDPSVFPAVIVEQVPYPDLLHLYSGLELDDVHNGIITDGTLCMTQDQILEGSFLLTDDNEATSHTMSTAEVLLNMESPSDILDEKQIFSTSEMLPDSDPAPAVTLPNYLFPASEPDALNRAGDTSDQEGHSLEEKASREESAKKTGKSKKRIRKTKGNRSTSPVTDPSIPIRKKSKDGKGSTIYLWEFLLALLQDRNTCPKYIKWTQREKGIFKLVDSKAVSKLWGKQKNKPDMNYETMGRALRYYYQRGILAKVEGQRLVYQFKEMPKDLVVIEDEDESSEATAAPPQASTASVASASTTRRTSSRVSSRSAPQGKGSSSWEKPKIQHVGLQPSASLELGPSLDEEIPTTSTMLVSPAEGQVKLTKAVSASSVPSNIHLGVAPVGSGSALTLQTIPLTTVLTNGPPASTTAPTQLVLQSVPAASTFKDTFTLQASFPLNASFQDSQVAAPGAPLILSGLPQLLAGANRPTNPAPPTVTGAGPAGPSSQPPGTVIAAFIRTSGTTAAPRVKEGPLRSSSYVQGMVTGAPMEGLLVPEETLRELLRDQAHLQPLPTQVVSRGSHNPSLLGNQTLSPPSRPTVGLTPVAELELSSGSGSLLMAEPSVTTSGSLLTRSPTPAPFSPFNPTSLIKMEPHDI
Summary of the method: as §1

ELK4 = molecular target: T3, ELK4 (Homo sapiens, UniProt P28324-2 1-405); settings: protein: recombinant; tags: N-terminal GST; dsDNA, one strand shown
T3 sequence: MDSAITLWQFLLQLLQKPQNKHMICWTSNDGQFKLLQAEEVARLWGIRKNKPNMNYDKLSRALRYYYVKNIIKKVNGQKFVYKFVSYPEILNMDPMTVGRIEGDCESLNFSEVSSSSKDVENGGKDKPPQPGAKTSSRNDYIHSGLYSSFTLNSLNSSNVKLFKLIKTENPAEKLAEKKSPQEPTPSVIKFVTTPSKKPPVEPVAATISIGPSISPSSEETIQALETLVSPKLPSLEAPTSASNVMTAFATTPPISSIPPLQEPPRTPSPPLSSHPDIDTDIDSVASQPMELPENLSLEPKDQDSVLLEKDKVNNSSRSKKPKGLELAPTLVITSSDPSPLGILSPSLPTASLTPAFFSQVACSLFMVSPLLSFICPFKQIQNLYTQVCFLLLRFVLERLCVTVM
Summary of the method: as §1

ETV2 = molecular target: T4, ETV2 (Homo sapiens, UniProt O00321 1-342); settings: protein: recombinant; tags: N-terminal GST; dsDNA, one strand shown
T4 sequence: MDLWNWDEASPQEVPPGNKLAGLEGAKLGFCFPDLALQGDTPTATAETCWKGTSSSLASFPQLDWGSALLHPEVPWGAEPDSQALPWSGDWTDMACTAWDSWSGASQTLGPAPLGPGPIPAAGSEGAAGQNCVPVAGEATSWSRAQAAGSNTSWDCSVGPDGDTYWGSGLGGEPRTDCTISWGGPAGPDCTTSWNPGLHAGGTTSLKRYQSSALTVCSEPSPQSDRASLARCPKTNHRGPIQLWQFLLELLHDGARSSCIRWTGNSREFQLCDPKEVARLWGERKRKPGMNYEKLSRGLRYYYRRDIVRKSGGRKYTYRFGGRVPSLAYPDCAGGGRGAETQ
Summary of the method: as §1

ELF3 = molecular target: T5, ELF3 (Homo sapiens, UniProt P78545 1-371); settings: protein: recombinant; tags: N-terminal GST; dsDNA, one strand shown
T5 sequence: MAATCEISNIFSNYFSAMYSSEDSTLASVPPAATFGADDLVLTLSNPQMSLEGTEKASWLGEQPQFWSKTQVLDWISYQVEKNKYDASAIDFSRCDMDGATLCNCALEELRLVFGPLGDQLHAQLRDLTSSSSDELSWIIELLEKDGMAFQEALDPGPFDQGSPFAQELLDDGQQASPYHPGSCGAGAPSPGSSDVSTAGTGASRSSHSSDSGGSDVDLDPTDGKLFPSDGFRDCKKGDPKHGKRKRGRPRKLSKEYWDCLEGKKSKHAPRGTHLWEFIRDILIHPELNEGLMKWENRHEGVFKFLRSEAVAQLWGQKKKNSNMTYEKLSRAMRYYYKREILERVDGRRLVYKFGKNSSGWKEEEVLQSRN
Summary of the method: as §1

CRX = CRX (Homo sapiens, UniProt O43186 1-299); settings: protein: recombinant; tags: N-terminal GST; dsDNA, one strand shown
CRX, sequence (O43186 whole entry): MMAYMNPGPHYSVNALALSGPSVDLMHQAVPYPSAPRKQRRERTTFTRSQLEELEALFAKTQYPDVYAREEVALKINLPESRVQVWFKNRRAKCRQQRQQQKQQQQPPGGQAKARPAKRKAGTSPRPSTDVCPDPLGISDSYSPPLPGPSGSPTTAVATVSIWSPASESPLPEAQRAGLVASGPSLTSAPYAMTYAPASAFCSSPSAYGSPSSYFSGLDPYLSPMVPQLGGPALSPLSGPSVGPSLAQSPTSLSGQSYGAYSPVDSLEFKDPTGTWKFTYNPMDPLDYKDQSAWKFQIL
Summary of the method: as §1

ETV1 = ETV1 (Homo sapiens, UniProt P50549 1-477); settings: protein: recombinant; tags: N-terminal GST; dsDNA, one strand shown
ETV1, sequence (P50549 whole entry): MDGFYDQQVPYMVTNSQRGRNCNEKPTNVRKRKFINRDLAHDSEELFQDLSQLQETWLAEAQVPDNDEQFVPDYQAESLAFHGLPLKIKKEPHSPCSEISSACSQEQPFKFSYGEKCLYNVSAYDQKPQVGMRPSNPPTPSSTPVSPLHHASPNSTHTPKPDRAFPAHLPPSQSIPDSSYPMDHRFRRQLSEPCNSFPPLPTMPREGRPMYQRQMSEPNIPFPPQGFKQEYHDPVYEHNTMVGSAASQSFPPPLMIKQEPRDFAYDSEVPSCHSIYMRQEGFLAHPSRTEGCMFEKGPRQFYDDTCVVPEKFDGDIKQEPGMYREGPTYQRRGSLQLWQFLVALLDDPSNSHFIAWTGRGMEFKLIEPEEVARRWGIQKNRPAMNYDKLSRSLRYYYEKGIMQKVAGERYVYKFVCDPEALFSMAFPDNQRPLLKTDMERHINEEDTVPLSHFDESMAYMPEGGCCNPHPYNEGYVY
Summary of the method: as §1

ERF = molecular target: T6, ERF (Homo sapiens, UniProt P50548 1-548); settings: protein: recombinant; tags: N-terminal GST; dsDNA, one strand shown
T6 sequence: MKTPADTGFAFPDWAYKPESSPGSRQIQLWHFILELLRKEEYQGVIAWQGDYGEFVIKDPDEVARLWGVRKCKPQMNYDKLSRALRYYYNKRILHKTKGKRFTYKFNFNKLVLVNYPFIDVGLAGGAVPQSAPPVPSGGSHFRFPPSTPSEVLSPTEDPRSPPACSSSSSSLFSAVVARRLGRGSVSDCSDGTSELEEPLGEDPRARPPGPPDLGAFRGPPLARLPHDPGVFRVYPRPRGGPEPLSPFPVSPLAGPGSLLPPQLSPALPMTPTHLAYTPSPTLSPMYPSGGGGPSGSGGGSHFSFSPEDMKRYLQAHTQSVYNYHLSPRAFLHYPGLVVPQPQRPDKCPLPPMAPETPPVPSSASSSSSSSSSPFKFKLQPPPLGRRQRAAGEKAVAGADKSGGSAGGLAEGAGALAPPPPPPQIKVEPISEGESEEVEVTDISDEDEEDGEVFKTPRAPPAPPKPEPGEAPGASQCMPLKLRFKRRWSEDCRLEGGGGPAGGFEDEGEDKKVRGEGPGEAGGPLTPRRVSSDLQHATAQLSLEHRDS
Summary of the method: as §1

ETV3L = molecular target: T7, ETV3L (Homo sapiens, UniProt Q6ZN32 1-361); settings: protein: recombinant; tags: N-terminal GST; dsDNA, one strand shown
T7 sequence: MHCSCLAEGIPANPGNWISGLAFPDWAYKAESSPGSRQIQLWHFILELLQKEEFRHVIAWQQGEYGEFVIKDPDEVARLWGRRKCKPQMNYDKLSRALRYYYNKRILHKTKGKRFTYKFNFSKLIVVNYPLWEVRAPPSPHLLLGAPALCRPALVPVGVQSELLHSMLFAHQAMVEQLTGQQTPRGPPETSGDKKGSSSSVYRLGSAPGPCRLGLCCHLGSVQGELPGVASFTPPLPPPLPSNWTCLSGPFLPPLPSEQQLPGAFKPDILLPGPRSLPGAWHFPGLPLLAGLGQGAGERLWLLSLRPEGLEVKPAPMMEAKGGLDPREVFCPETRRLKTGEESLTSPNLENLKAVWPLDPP
Summary of the method: as §1

ETS2 = molecular target: T8, ETS2 (Homo sapiens, UniProt P15036 1-469); settings: protein: recombinant; tags: N-terminal GST; dsDNA, one strand shown
T8 sequence: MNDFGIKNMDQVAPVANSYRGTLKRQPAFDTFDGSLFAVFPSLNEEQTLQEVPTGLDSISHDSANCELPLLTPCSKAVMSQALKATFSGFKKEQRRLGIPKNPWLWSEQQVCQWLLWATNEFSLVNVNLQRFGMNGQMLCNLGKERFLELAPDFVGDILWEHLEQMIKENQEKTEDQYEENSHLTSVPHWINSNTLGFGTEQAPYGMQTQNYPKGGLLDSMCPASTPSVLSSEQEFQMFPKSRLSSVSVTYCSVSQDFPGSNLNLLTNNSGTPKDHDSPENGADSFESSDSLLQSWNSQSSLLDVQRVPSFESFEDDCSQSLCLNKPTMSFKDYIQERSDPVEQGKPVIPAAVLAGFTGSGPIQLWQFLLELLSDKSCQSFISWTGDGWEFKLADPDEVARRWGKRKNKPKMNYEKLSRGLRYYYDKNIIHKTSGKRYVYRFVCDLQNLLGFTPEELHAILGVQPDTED
Summary of the method: as §1

SPDEF = molecular target: T9, SPDEF (Homo sapiens, UniProt O95238 1-335); settings: protein: recombinant; tags: N-terminal GST; dsDNA, one strand shown
T9 sequence: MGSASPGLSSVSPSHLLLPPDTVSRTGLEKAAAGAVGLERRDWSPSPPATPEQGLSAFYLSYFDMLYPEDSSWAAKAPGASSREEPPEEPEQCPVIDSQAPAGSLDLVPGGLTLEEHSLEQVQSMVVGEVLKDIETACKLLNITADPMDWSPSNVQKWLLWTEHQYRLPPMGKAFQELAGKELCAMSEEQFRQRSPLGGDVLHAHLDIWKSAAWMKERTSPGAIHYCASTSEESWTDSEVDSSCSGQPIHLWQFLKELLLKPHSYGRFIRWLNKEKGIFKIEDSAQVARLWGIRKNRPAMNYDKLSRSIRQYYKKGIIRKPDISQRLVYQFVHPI
Summary of the method: as §1

ETV7 = molecular target: T10, ETV7 (Homo sapiens, UniProt Q9Y603 1-341); settings: protein: recombinant; tags: N-terminal GST; dsDNA, one strand shown
T10 sequence: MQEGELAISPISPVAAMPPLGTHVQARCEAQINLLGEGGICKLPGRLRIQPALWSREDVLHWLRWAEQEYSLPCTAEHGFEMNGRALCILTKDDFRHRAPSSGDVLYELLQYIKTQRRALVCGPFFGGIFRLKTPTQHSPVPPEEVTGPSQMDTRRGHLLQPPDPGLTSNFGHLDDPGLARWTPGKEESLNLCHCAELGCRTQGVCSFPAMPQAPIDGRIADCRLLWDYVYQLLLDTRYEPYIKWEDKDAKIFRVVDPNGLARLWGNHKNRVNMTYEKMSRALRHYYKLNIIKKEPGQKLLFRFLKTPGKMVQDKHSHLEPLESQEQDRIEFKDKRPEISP
Summary of the method: as §1

ELF5 = molecular target: T11, ELF5 (Homo sapiens, UniProt Q9UKW6-2 1-255); settings: protein: recombinant; tags: N-terminal GST; dsDNA, one strand shown
T11 sequence: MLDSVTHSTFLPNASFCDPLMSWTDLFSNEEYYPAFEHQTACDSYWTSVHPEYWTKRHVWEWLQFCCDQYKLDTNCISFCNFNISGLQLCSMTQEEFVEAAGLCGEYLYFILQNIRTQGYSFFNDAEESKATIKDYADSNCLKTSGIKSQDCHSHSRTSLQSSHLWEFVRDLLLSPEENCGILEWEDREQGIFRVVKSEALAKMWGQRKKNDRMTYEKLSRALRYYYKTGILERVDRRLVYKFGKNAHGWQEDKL
Summary of the method: as §1

ETV3 = molecular target: T12, ETV3 (Homo sapiens, UniProt P41162-2 1-143); settings: protein: recombinant; tags: N-terminal GST; dsDNA, one strand shown
T12 sequence: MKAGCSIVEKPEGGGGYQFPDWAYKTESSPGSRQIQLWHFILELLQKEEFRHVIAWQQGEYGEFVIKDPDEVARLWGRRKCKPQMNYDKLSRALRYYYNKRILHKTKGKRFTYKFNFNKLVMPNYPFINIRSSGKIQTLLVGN
Summary of the method: as §1

ETV6 = ETV6 (Homo sapiens, UniProt P41212 1-452); settings: protein: recombinant; tags: N-terminal GST; dsDNA, one strand shown
ETV6, sequence (P41212 whole entry): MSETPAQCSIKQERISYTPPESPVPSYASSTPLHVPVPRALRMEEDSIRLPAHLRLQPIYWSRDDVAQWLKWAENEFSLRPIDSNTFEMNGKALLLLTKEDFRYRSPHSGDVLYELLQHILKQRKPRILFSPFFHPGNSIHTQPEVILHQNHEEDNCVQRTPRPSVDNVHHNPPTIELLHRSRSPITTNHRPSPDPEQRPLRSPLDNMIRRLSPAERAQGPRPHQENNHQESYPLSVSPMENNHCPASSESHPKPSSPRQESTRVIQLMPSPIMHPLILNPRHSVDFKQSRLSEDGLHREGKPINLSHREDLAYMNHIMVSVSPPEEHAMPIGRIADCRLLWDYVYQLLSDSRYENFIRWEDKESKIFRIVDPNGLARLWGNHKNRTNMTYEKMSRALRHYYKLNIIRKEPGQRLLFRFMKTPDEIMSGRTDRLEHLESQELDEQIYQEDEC
Summary of the method: as §1

ACGTTA
binding signal (FEV): 1.13 fold enrichment (6-mer frequency, TF over GST control)
binding signal (ETV5): 1.11 fold enrichment (6-mer frequency, TF over GST control)
binding signal (HSF1): 1.04 fold enrichment (6-mer frequency, TF over GST control)
binding signal (SPIC): 1.18 fold enrichment (6-mer frequency, TF over GST control)
binding signal (ELF4): 1.11 fold enrichment (6-mer frequency, TF over GST control)
binding signal (ELK4): 1.03 fold enrichment (6-mer frequency, TF over GST control)
binding signal (ETV2): 1.28 fold enrichment (6-mer frequency, TF over GST control)
binding signal (ELF3): 1.09 fold enrichment (6-mer frequency, TF over GST control)
binding signal (CRX): 1.17 fold enrichment (6-mer frequency, TF over GST control)
binding signal (ETV1): 1.05 fold enrichment (6-mer frequency, TF over GST control)
binding signal (ERF): 1.17 fold enrichment (6-mer frequency, TF over GST control)
binding signal (ETV3L): 1.12 fold enrichment (6-mer frequency, TF over GST control)
binding signal (ETS2): 1.15 fold enrichment (6-mer frequency, TF over GST control)
binding signal (SPDEF): 1.06 fold enrichment (6-mer frequency, TF over GST control)
binding signal (ETV7): 1.09 fold enrichment (6-mer frequency, TF over GST control)
binding signal (ELF5): 1.06 fold enrichment (6-mer frequency, TF over GST control)
binding signal (ETV3): 1.16 fold enrichment (6-mer frequency, TF over GST control)
binding signal (ETV6): 1.12 fold enrichment (6-mer frequency, TF over GST control)
